Laboratory results: the supplement of paper PMC6555819

The sequences below were run on VDR:RXRa (NR concentration 270 nM, RXRa partner concentration 90 nM) (assay: PBM binding z-score (relative to random genomic background probes); higher = stronger binding; sequences stand for … in GC…GCGATTGACAGCGTAGAATGAAGG).
Description: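 Protein-binding microarray (Agilent 4x180K custom design, double-stranded 60-nt probes: 5' GC cap, 34-nt variable region, 24-nt constant primer region; full probe sequence given). Purified or IVT nuclear receptor:RXRα heterodimers (3:1 NR:RXRα, mostly 270:90 nM) or homodimers were incubated for 1 h in PBS with 2% milk and no ligand, then detected with Alexa488 antibodies. Fluorescence from o1-orientation probes (~5 replicates averaged) was converted to z-scores against 500 random hg19 background probes. Variable regions are seed direct-repeat (DR0–DR5) sites, all their single-nucleotide variants and half-site ablations.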

Row | Sequence | PBM binding z-score
1 | ACTATTAGTGGAGACGAGGGCAACCGATAGGTTG | 0.101
2 | ATCGAAAGGTCCTGAGGTGAGTATACAGAAAGGC | 0.189
3 | CGTCCAAGGTCAATGCCAGGTCAGTGAAAGCATT | 4.96
4 | TCGAGTAGGTTACCAATGGGGCACTCAGCTTTCT | 0.142
5 | TCTTGTAGATCAACAGGAGGTTGAGAAAGATCGA | -0.025
6 | GCGACTGGGGCATCAGCAGGTTACCATCACTTAA | -0.265
7 | TCTAGGAGGACACGAAAGGTCAGAGCTCGACATC | 3.42
8 | GGAACGAGGGCAAAGTTTATAGCATCTGTCGACG | 1.92
9 | TCGAGTAGGTTAGAGGCATTCAGAATGGCGTCGA | -0.327
10 | CCTACTGGGCCAAAGGTCATTGATTCCAATGCTC | 4.75
11 | AGAATGAGGTTATTAAGAGCAGGGAATTGCGGTC | 2
12 | CGTCCAAGGTCAAGGTCAGTGCAAGAGACTCGAA | 5.5
13 | CCAGACAGGTGAGAAGGTAACGCAGCCTCGATTA | -0.101
14 | ATCGAAAGGTCGAGGTGAATATAGAGAAAGGGAA | 2.45
15 | GGAACGAGGGCAAAGTTGATACCATCTGTCGACG | 1.48
16 | TCGAGTAGGTTACCAATGGGGCATTGAGCTTTCT | -0.0858
17 | GATACAGGGTCAGCTAGAGGCCAGAGAATGGAAA | 3.42
18 | ATATGTAGGTTAGCTCGGGTCATTCAGACTAGGC | 3.96
19 | CAACCAAGGTGAACAAGGTCGTTGATTACTATTC | 5.89
20 | ATATGTAGGTTAGGTGGGGTCATTCAGACTAGGC | 6.5

Row | Sequence | PBM binding z-score
21 | TTACCAAGGTGAAAGGTCGCTGATGCACGCCTTG | 2.72
22 | TAGCCTCGGTCATGGGCCAGTATACCACGCGAAC | -0.162
23 | TCTAGCAGGCCAGAGGGACACTCAAGAGGTACGG | -0.463
24 | AGAACGAGGGCACGCTGAGTTGATAGCTGAGTAG | 2.04
25 | GCTTGGAGATCAAGGTTAAGAAAGACTAAGCTAA | 0.128
26 | CCTGCTGGGTCAATGGTCAGCTAAAGCAGCTCGC | 0.85
27 | CGTATTAGTTGACCATAAGGGCAACCGAAGCTCG | 0.396
28 | GCTTGTAGATCAAGGTTAAGGAAGACTAAGCTAA | 0.00298
29 | ATACCAAGGTGATCGTGAGGTGGTTGATACTAAC | -0.0231
30 | AATACAGGGTCATCGTAGGCCAGAGTACGCACAG | 5.37
31 | ATCTCTAGGTAAAATTCAGTGAAAGATCGATAGA | 0.35
32 | GCTTCTAGGTCAACTGATGGTCAGCTAAAGCTCG | 2.06
33 | AGAACGAGGGCACGCTGAGTTGACAGCAGAGTAG | 2.32
34 | CGTCCAAGGTCATCGGAGGTCAGTGAAGACAGAT | 7.04
35 | AGAATGAGGTTACCAAAGATCAGGGAGACGCTTG | 1.51
36 | CCTAGCAGGCCAGGCTCACTCAAGCATTTCGCTT | -0.772
37 | TCATATAGGTAAATGCTATGTGAAAGTCCGATCT | 0.852
38 | TGAATGAGGTTATAAGAACAGGGAACGTTGCAAA | 0.915
39 | CGTCCAAGGTCAGAGAGGTAAGTGAATGCCGAGT | 4.27
40 | TCTGCTAGGTCAGTTGGTGAGCTAACGAGCTGCC | -0.377
